# Data: PubChem BioAssay
# A number with no mark means an inactive call. Calls of active or inactive are those of the source.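 How the source made its calls: active means inhibition at or above 50% relative to wild type and mutant plate controls; inactive means inhibition below 50%.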
# Experiment: loss of swimming-algae plug formation – whole organism, Chlamydomonas reinhardtii, WT vs cilia-less mutant, absorbance, 96-well, primary screen (AID 463189);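 further: 0% = wild type cc124 cells in DMSO and 100% = ciliumless bld1 mutant cells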
# Details: Chlamydomonas reinhardtii gravitaxis, OD600 absorbance, 2 days; at 10 µM; hits give high values
row,Compound,inhibition
1,OC[C@H]1NC[C@@H](O)[C@@H]1O,-9.59%
2,O=c1[nH]c2ccccc2c2ccccc12,6.93%
3,CN(C)CC[C@@H](c1ccc(Cl)cc1)c1ccccn1,32.3%
4,CC(N)(C(=O)O)c1ccc(C(=O)O)cc1 (stereo not given),5.26%
5,c1ccc([C@H]2CN3CCSC3=N2)cc1,-1.39%
6,N[C@H](C(=O)O)[C@H]1C[C@@H]1C(=O)O,2.25%
7,CCCCCCCCCCCCC/C=C/C(O)C(N)CO (stereo not given),-1.48%
8,CC(C)(C)c1cc(/C=C(\C#N)C(N)=S)cc(C(C)(C)C)c1O,35.4%
9,COc1ccc2c(c1)c(CC(=O)O)c(C)n2Cc1ccc(F)cc1,4.4%
10,NC1CCN(c2cccc(Cl)n2)CC1,-3.28%
11,CNc1ncnc2c1ncn2[C@@H]1O[C@H](CO)[C@H](O)C1O (stereo not given in full),7.79%
12,COc1cc2c(c(OC)c1OC)-c1ccc(OC)c(=O)cc1[C@@H](NC(C)=O)CC2,4.38%
13,NCCCS(=O)(=O)O,-4.87%
14,O=C(c1cc(O)c(O)c([N+](=O)[O-])c1)c1ccccc1F,-0.57%
15,CCC(=O)N1CCN(C(=O)c2ccccc2)CC1,0.644%
16,COc1ccccc1N1CCN(CCCCNC(=O)c2ccc3ccccc3c2)CC1,6.15%
17,NCCCCCC(=O)O,3.27%
18,CCc1cccc(N(C)C(N)=Nc2cccc3ccccc23)c1,-1.11%
19,COc1ccc2[nH]cc(CCNC(C)=O)c2c1,13.5%
20,OC1(c2ccc(Cl)cc2)CCN(Cc2c[nH]c3ccccc23)CC1,21.4%

row,Compound,inhibition
1,CSC(=N)N,7.24%
2,CN1CCc2cccc3c2C1Cc1ccc(O)c(O)c1-3 (stereo not given),-7.51%
3,CCn1ccnc1CC1COc2ccccc2O1 (stereo not given),5.81%
4,NCCCCNS(=O)(=O)c1cccc2c(Cl)cccc12,-1.51%
5,O=C(c1ccc(OCCN2CCCCC2)cc1)c1c(-c2ccc(O)cc2)sc2cc(O)ccc12,4.7%
6,O=C(O)CN(CCN(CC(=O)O)CC(=O)O)CCN(CC(=O)O)CC(=O)O,6.57%
7,Cc1nc2c(OCc3ccccc3)cccn2c1CC#N,3.47%
8,N=C(N)c1ccc(OCCCCCOc2ccc(C(=N)N)cc2)cc1 (tested in a mixture with another compound),143% (active)
9,CCn1c(=O)c2[nH]c(-c3ccccc3)nc2n(CC)c1=O,-1.12%
10,Cc1ccc2c(c1)C(N1CCN(C)CC1)=Nc1cccnc1N2,7.3%
11,COc1ccccc1OCC(O)CN1CCN(CC(=O)Nc2c(C)cccc2C)CC1 (stereo not given),8.13%
12,c1cnc(N2CCN(Cc3ccc4c(c3)OCO4)CC2)nc1,0.952%
13,N#C/C(=C\c1ccc(O)c(O)c1)C(=O)NCCc1ccccc1,-1.25%
14,CN=C(NC#N)Nc1ccc(C2=NNC(=O)CC2C)cc1 (stereo not given),-4.34%
15,CCN1C(=O)C=CC1=O,-6.91%
16,O=C1NC(O)=NC1(c1ccccc1)c1ccccc1,-1.32%
17,CN/C(=C\[N+](=O)[O-])NCCSCc1ccc(CN(C)C)o1,1.86%
18,Cc1ccccc1CNc1ncnc2c1ncn2C1OC(CO)C(O)C1O (stereo not given),-2.9%
19,N#Cc1c(-c2ccccc2)no[n+]1[O-],-3.89%
20,COc1cc([C@@H]2c3cc4c(cc3[C@H](O)C3COC(=O)[C@@H]32)OCO4)cc(OC)c1OC (stereo not given in full),0.089%
